# Laboratory results taken from PubChem BioAssay.
# Calls of active or inactive are those of the source.
# Experiments:
# [1] = compound effects on lung adenocarcinoma cell viability – A549, calcein-AM fluorescence, 48 h, basal, profiling panel (AID 1162); settings: higher = more signal
# [2] = compound effects on differentiated 3T3-L1 adipocyte viability – cell-based, 3T3-L1 adipocytes, calcein-AM fluorescence, 48 h, basal, profiling panel (AID 1163); settings: 3T3-L1 adipocytes viability, higher = more signal
# [3] = compound effects on hepatocellular carcinoma cell viability – HepG2, calcein-AM fluorescence, 48 h, basal, profiling panel (AID 1164); settings: higher = more signal
# [4] = compound effects on multiple myeloma cell viability – MM1S, calcein-AM fluorescence, 48 h, basal, profiling panel (AID 1165); settings: higher = more signal;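 note: viability of MM1S multiple myeloma cells under basal unstimulated conditions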
# [5] = calcein-AM signal in unstimulated myeloma cells – cell-based, calcein-AM fluorescence, 48 h, PK04 Diversity Set, profiling panel (AID 1166); settings: RPMI8226 myeloma viability, higher = more signal;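 note: cells grown under basal conditions without added stimulus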
# [6] = JC-1 mitochondrial signal, unstimulated HepG2 cells – cell-based, JC-1 fluorescence, 24 h, 100 nL compound, profiling panel (AID 1167); settings: HepG2 mitochondrial potential, higher = more signal
# [7] = JC-1 mitochondrial signal, unstimulated adipocytes – cell-based, JC-1 fluorescence, 3T3-L1 adipocytes, 24 h, 100 nL compound, profiling panel (AID 1168); settings: JC-1 mitochondrial fluorescence, higher = more signal, called active from +8 up or from −8 down
# [8] = JC-1 mitochondrial signal, unstimulated myeloma cells – cell-based, JC-1 fluorescence, RPMI8226, 24 h, 100 nL compound, profiling panel (AID 1169); settings: JC-1 mitochondrial potential fluorescence, higher = more signal
# [9] = JC-1 mitochondrial signal, unstimulated MM1S myeloma – cell-based, JC-1 fluorescence, 24 h, 100 nL compound, profiling panel (AID 1170); settings: MM1S mitochondrial potential, higher = more signal
# [10] = resazurin metabolic signal in A549 cells – cell-based, resazurin fluorescence, 24 h, PK04 Diversity Set, profiling panel (AID 1171); settings: A549 viability, higher = more signal, called active from +8 up or from −8 down
# Note: test concentration not given here.
Structure (SMILES),z-score [1],z-score [2],z-score [3],z-score [4],z-score [5],z-score [6],z-score [7],z-score [8],z-score [9],z-score [10]
CO[C@H]1COC(=O)CC=C[C@@H](C)COC(=O)[C@@H](C)NC(=O)CC=C[C@@H]1C,0.43,0.688,1.37,0.344,0.615,1.24,1.87 (inactive),-0.258,1.52,0.372 (inactive)
O=C1O[C@H](c2ccccc2)[C@H](c2ccccc2)N2[C@H]1[C@@H](C(=O)Nc1nc3ccccc3s1)[C@]1(C(=O)Nc3ccc(C#CC4(O)CCCCCC4)cc31)[C@H]2c1ccc(O)cc1,-0.0457,0.6,-0.0827,-2.98,-4.08,-3.62,-2.4 (inactive),-1.14,-0.676,-0.318 (inactive)
C=CCC(OC(C)=O)[C@@H]1[C@@H](N(Cc2cc3ccccc3o2)C(=O)Cc2ccc(F)cc2)c2cc(OCCCO)ccc2N1C(=O)c1ccc(-c2ccccc2)cc1 (stereo not given in full),1.79,0.0893,1.01,0.661,0.708,2.84,0.756 (inactive),0.602,0.0416,1.18 (inactive)
CN(C)C(=O)[C@@]1(Cc2ccccc2N=[N+]=[N-])N=C(c2ccc(OCCCO)cc2)O[C@H]1c1ccccc1CN=[N+]=[N-],-0.996,1.16,-1.23,-2.91,-3.39,2.17,0.618 (inactive),-0.904,-0.679,0.276 (inactive)
O=C/C=C/c1ccccc1Cl,1.23,0.556,1.03,-0.882,0.895,1.74,0.603 (inactive),0.562,1.09,0.807 (inactive)
CO[C@H]1COC(=O)CC=C[C@H](C)[C@@H](OC)COC(=O)CC=C[C@@H]1C,1.09,0.569,1.06,0.244,0.859,1.36,0.425 (inactive),-0.36,0.758,0.99 (inactive)
C=CCN(C(=O)C1N(c2ccc(CCO)cc2)C(=O)C2C(C(=O)O)C3C=CC21O3)C(C)(C)C (stereo not given),0.478,1.86,0.134,1.69,-0.265,0.556,2.37 (inactive),0.0149,1.08,-1.3 (inactive)
C=CC[C@]1(C(=O)O)N=C(c2ccc(OCCCO)cc2)O[C@H]1c1ccccc1,0.0248,1.88,0.0696,-0.394,-0.512,0.801,0.0186 (inactive),-0.755,1.29,0.692 (inactive)
COC(=O)[C@H]1[C@@H]2COc3ccccc3[C@H]2N[C@H]1C(=O)OC,0.0306,0.0308,0.648,-1.29,-0.347,0.321,-0.819 (inactive),0.195,-0.975,-0.124 (inactive)
C=CCC(OC(C)=O)[C@@H]1[C@@H](N(Cc2cc3ccccc3o2)C(=O)c2ccc(C)cc2)c2cc(OCCCO)ccc2N1C(=O)c1ccc2ccccc2n1 (stereo not given in full),2.73,0.362,1.54,0.906,1.09,2.46,1.5 (inactive),0.648,1.19,1.66 (inactive)
Cc1ccc(N2C(=O)c3ccccc3[C@@H](C(=O)NCc3ccccc3)[C@@H]2c2ccc(CO)cc2)nc1,1.08,1.14,-0.296,0.2,1.18,0.532,1.07 (inactive),0.0567,0.202,0.737 (inactive)
C[C@H]1COC(=O)[C@H](Cc2ccccc2)NC(=O)[C@@H](C)COC(=O)[C@H](Cc2ccccc2)NC1=O,-0.429,1.27,0.0613,0.244,1.03,0.827,0.382 (inactive),-0.405,0.0881,0.512 (inactive)
CN1CCC(CCCO)=CC1C1CC1 (stereo not given),0.4,0.852,-0.879,-0.833,0.174,1.32,0.57 (inactive),0.201,0.389,-0.0682 (inactive)
C=CCC1=C[C@H]2[C@H]([C@@H]3C=C[C@]2(CC=C)C(=O)[C@]32CO2)[C@@]2(CO2)C1=O,-0.135,0.916,-0.732,-3.16,-2.93,0.896,1.54 (inactive),-0.201,-2.08,-1.33 (inactive)
COc1ccc(-c2ccccc2[C@@H]2N[C@H](C(=O)O)CC[C@H]2C)cc1,0.212,1.63,-0.428,1.09,-0.372,0.924,0.366 (inactive),0.1,0.614,0.597 (inactive)
C[C@@H]1NC(=O)CC=C[C@@H](C)[C@@H]2C=C[C@H](O)[C@@H](COC(=O)[C@H](C)NC(=O)CC=C[C@@H](C)[C@@H]3C=C[C@H](O)[C@@H](COC1=O)O3)O2,0.362,1.59,-0.195,0.188,-1.38,1.1,0.863 (inactive),0.21,0.665,-0.756 (inactive)

Structure (SMILES),z-score [1],z-score [2],z-score [3],z-score [4],z-score [5],z-score [6],z-score [7],z-score [8],z-score [9],z-score [10]
CC(C)[Si]1(C(C)C)OCc2cc(C3CC3)nc(-c3ccccc3)c21,0.0145,1.06,-0.899,-0.319,-1.54,-0.012,1.6 (inactive),-0.373,0.542,1 (inactive)
COC(=O)[C@@]1(Cc2ccc(OC)cc2)[C@H]2c3cc(C(=O)N(C)C)n(Cc4ccc(C)c(F)c4F)c3C[C@H]2CN1C(=O)c1ccccc1,-1.81,-0.484,-1.15,-1.34,-1.5,0.00937,-0.589 (inactive),0.817,-1.3,1.41 (inactive)
COc1cc(CO)cc(I)c1O[C@H]1C=C(C(=O)NCCO)C[C@@H](N(CC2CCCCC2)C(=O)c2cc3ccccc3oc2=O)[C@@H]1O,0.846,-0.5,0.206,1.01,-1.1,0.919,-0.294 (inactive),-0.806,-0.467,-0.206 (inactive)
COc1cc2c(cc1OC)CN(C(=O)[C@H]1[C@@H]3C(=O)O[C@@H](c4ccccc4)[C@@H](c4ccccc4)N3[C@@H](c3ccccc3OCCO)[C@]13C(=O)Nc1ccc(C#CC4(O)CCCCCC4)cc13)CC2,0.434,-0.0514,1.64,-0.988,-1.93,-0.198,0.994 (inactive),-0.812,-1.41,-0.771 (inactive)
CC(C)=C1C(=O)C(c2ccccc2)=C2CN3C(=O)N(CCc4ccccc4)C(=O)[C@]3(Cc3ccccc3)[C@H]21,-0.778,0.66,0.0577,0.492,-0.895,-0.366,-0.623 (inactive),-0.0727,-0.496,-0.723 (inactive)
CO[C@H]1COC(=O)[C@H](Cc2ccccc2)NC(=O)CC=C[C@@H](C)[C@H](OC)COC(=O)CC=C[C@@H]1C,-0.0862,-0.557,0.5,0.214,1.71,0.00562,0.954 (inactive),-0.791,0.411,0.174 (inactive)
COc1ccc([Si](C)(C)[C@@H]2[C@@H](CC(=O)N(CCO)Cc3ccccc3)O[C@]3(C(=O)N(Cc4cccc(N5CCC5=O)c4)c4ccccc43)[C@H]2C)cc1,-1.45,1.5,-2.2,-2.55,-4.06,0.952,-0.0485 (inactive),-0.917,-0.523,-1.82 (inactive)
CCOC(=O)[C@H]1C/C=C/C[C@H](C(=O)OCC)C(=O)O[C@H]2[C@@H](OC)O[C@H](CO)[C@@H](OC(=O)Nc3ccc(Br)cc3)[C@@H]2OC1=O,-4.47,-0.34,-5.12,-3.28,-4.16,-3.44,2.89 (inactive),-0.948,-1.83,-7.29 (inactive)
Cc1ccc(S[C@]2(C(=O)O)CC(=O)N(Cc3cc(C(F)(F)F)cc(C(F)(F)F)c3)[C@@H]2c2ccc(CO)cc2I)cc1,0.673,0.429,0.324,-3,-2.22,-0.338,-0.459 (inactive),-0.325,-1.36,0.288 (inactive)
C=CCC(OC(C)=O)[C@@H]1[C@@H](N(Cc2ccc(-c3cccc(C(F)(F)F)c3)o2)C(=O)Cc2ccc(F)cc2)c2cc(OCCCO)ccc2N1C(=O)c1ccc(-c2ccccc2)cc1 (stereo not given in full),0.468,0.145,0.536,1.16,-0.147,1.88,-1.64 (inactive),-0.582,0.286,0.303 (inactive)
CCCC[C@@H]1C[C@H]1[C@@H](NC(=O)c1ccccc1)c1ccccc1C(F)(F)F,-0.407,0.128,-0.0379,-1.69,-0.947,-1.06,-0.895 (inactive),-0.472,-0.573,2.38 (inactive)
CO[C@H]1COC(=O)CC=C[C@H](C)COC(=O)[C@@H](OCc2ccccc2)C=C[C@@H]1C,-0.696,-0.886,0.806,0.178,-1.73,0.96,0.877 (inactive),0.103,0.398,0.0283 (inactive)
COC(=O)[C@@]1(Cc2ccccc2CN=[N+]=[N-])N=C(c2ccc(OCCCO)cc2)O[C@H]1c1ccccc1N=[N+]=[N-],-2.1,0.0397,-2.36,-2.99,-3.63,-0.00729,-0.222 (inactive),-1.19,-2.29,-1.35 (inactive)
C[C@@H]1CC[C@H]2C(=O)N3[C@@H](CC[C@@H](C)[C@@H]3c3cccc(N4CCOCC4)c3)C(=O)N2[C@H]1c1cccc(Br)c1,1.56,1.4,0.273,-0.775,-1.3,3.04,0.37 (inactive),-0.779,0.521,1.36 (inactive)
CC(C)C[C@@H]1NC(=O)[C@H]2C[C@@H](C(=O)NCCCCCC[N+](C)(C)C)[C@@H](c3ccc(O)cc3)N2C1=O,-0.547,-0.304,-1.01,-0.0171,0.0824,-0.575,0.177 (inactive),-0.342,-0.958,1.09 (inactive)
C=C(CCCC)C(=O)CC[C@@H](OC(C)=O)c1ccccc1OCCO,0.509,-0.0795,-0.54,-2.62,-1.67,-0.684,1.08 (inactive),-0.76,0.93,0.288 (inactive)
